Compounds with a hit are over-represented: about 27% of the library has one in this group of screens.
sEH inhibitor – blocks human soluble epoxide hydrolase activity; P34913; recombinant human sEH enzymatic activity assay; inhibition, % at 2 µM; 91,000 tested, 0.34% active; in the data active means inhibition above about 80%
CYP2C9 inhib – blocks human cytochrome P450 2C9; CYP2C9 Supersomes, luciferin-H conversion, luminescence; 96,000 tested, 20% active; inhibition, % at 5 µM; AID 777; P11712;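 active means blocking of liver enzyme CYP2C9 beyond about 50% at 5 µM, limit read from the data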
Target sequence (P11712 whole entry, looked up): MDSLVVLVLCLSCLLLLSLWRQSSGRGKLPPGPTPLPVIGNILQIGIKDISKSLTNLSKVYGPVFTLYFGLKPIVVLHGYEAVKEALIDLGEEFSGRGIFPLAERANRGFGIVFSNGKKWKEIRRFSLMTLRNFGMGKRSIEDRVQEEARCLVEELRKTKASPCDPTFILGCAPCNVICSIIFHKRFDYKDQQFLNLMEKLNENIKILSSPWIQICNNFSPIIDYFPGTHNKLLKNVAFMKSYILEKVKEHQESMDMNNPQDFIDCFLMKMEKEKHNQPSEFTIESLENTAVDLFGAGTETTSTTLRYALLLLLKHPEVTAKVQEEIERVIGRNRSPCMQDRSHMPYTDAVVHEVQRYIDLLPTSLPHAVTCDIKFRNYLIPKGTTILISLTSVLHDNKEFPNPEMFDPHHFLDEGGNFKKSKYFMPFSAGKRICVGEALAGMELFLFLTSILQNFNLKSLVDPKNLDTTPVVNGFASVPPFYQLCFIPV
CYP2C9 act – increases human cytochrome P450 2C9 activity. P11712. 96,000 tested, 1.4% active. recombinant CYP2C9, luciferin-H conversion, luminescence; stronger effect = higher value; factor 1 = untreated enzyme, 0 = blocked. activation factor at 5 µM. AID 1024;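 active means activation factor of 2 or more for CYP2C9 at a 5 µM dose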;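 further: 0 = sulfaphenazole-blocked wells and 1 = vehicle-only wells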
sEH act – activators of human soluble epoxide hydrolase | AID 717 | P34913 | activation, % at 2 µM | purified human sEH enzymatic activity, activator screen | 91,000 tested, 0.04% active; in the data active means activation above about 37%
CYP2C19 act – activators of human cytochrome P450 2C19; P33261; 96,000 tested, under 10 active; activation factor at 5 µM; recombinant CYP2C19, luciferin-H EGE luminescence; stronger effect = higher value; 0 = fully inhibited enzyme, 1 = untreated enzyme;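 active means activation factor of at least 2 at 5 µM in the primary screen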;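 further: 0 = wells with 2.5 mM tranylcypromine and 1 = vehicle-only wells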
CYP2C19 inh – human CYP2C19 inhibition | P33261 | CYP2C19 Supersomes, luciferin-H EGE luminescence, 30 min | inhibition, % at 5 µM | 96,000 tested, 21% active;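 active means CYP2C19 inhibition above a set limit at 5 µM in the primary screen, cut at about 50% in these data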;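 further: plate controls were negative control wells for no effect and 2.5 mM tranylcypromine positive control for full effect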
The depositor's hits bear a star; x = no result shown.

SMILES	sEH inhibitor	CYP2C9 inhib	CYP2C9 act	sEH act	CYP2C19 act	CYP2C19 inh
CCC(C)(C)NC(=O)C(OC(=O)c1cc2sccc2n1C)c1ccc(OC)cc1 (stereo unspecified)	-11	8	0.9	11	1	2
COc1ccc(CNc2oc(COc3ccccc3Cl)nc2C#N)cc1	-12	47	0.5	13	0.7	31
COc1ccc(S(=O)(=O)Nc2ccccc2SC)cc1C	9	-104	2*	-11	0	99*
COc1ccc(-n2c(C)nn(C)c2=O)cc1	5	-3	1	-5	1	3
COC(=O)CCC(=O)Nc1sc(C)c(C)c1C(N)=O	x	2	1	x	1.1	-6
CCCC1CC(CSC(=N)N)OC1=O (stereo unspecified)	8	-4	1	-7	1	4
Cc1nc2ccccc2c2c1C(=O)N(C)C2=O	2	4	1	-2	1.1	-8
COc1ccc(N2C(=O)CSC23C(=O)Nc2ccccc23)cc1OC (stereo unspecified)	4	21	0.8	-4	0.8	25
CCc1cccc(CC)c1N(COC)C(=O)Cn1c(C(C)O)nc2ccccc21 (stereo unspecified)	8	6	0.9	-9	0.9	6
CC(C)(C)OC(=O)NCCc1nnc(SCC(=O)c2ccc(Cl)cc2)o1	6	70*	0.3	-7	0.2	77*
O=c1[nH]ncn2cccc12	0	-13	1.1	-2	1.1	-6
C=CCNS(=O)(=O)c1ccc(OC)c(C)c1	-6	-171	2.7*	6	0.7	30
CC1CCCCC1NC(=O)CSc1nnc(COc2ccccc2Cl)o1 (stereo unspecified)	x	-10	1.1	x	0.8	21
NC1C2CN(c3nc4c(cc3F)c(=O)c(C(=O)O)cn4-c3ccc(F)cc3F)CC12 (stereo unspecified)	10	4	1	-9	0.9	6
CCc1c(C)c(C#N)c2nc3ccccc3n2c1NCc1ccco1	-2	71*	0.3	5	0.6	42
CC(C)(C)C(=O)NC1CCN(C(=O)N2CCCC2)CC1	7	6	0.9	-8	0.5	53*
CCn1nc(C)c(NC(=O)CCCSc2nc(-c3ccco3)cc(C(F)(F)F)n2)c1C	20	81*	0.2	-22	0.5	54*
CCOC(=O)c1nnn(-c2nonc2N)c1-c1ccccc1	-7	18	0.8	7	0.3	72*
COc1ccc2nc(NC(=O)c3ccc4ncsc4c3)sc2c1	-9	54*	0.5	13	1.1	-6
O=C(NCCNS(=O)(=O)c1cccc(C(F)(F)F)c1)c1cc(OCC(F)(F)F)ccc1OCC(F)(F)F	3	16	0.8	-1	0.2	80*
COc1cccc(CNC(=O)c2ccc3nc[nH]c3c2)c1	17	-8	1.1	-18	0.6	38
COc1ccccc1CNS(=O)(=O)c1c(C)noc1C	x	23	0.8	x	0.6	43
Cc1cc(C)n(-c2nc3ccccc3c(=O)n2OCc2ccc(F)cc2)n1	-11	50*	0.5	11	0	99*
O=c1cc(-c2ccccc2)nc2nc(SCc3ccccc3)[nH]n12	-1	90*	0.1	2	1	1
COc1cccc(NC(=O)Nc2ccc3c(c2)N(C)C(=O)CS3)c1	22	-4	1	-23	0.4	65*
SMILES	sEH inhibitor	CYP2C9 inhib	CYP2C9 act	sEH act	CYP2C19 act	CYP2C19 inh
CCSc1nnc(NC(=O)COc2ccc3ccccc3c2)s1	2	68*	0.3	1	0.4	60*
O=c1oc2c(CN3CCOCC3)c(O)ccc2c2ccccc12	x	-1	1	x	1	2
COCCNC(=O)c1cc(-c2ccccc2OC)on1	-5	-158	2.6*	7	0.8	24
COc1ccc(-n2nnnc2-c2cccnc2)cc1	-4	24	0.8	3	0.4	55*
O=C(NCc1cccnc1)c1cccc(NC(=O)c2ccco2)c1	4	x	x	-1	x	x
Cc1ccc(CNC(=O)CS(=O)Cc2nc(-c3ccccc3C)oc2C)cc1 (stereo unspecified)	4	24	0.8	-4	0.6	40
CCn1c(SCC(=O)N2CCCCC2)nc2c(c1=O)SC(C)C2 (stereo unspecified)	x	69*	0.3	x	0.7	25
CCOc1nc(-c2ccncc2)nc2ccccc12	0	x	x	3	x	x
